# Laboratory results published in PubChem BioAssay (EPA / NIEHS).
# Inconclusive results are not listed. The source made the active and inactive calls. How the source made its calls, unless noted: active means hit-call score of the fitted dose curve at least 0.9, where 1 is the maximum; inconclusive means response in the unintended direction; inactive means score below 0.9.
# What was measured:
# [1] = molecular target: rat Glutamate, AMPA Site (AMPA), Gria1 (gene 50592) (UniProt P19490); assay: NVS_LGIC_rAMPA: NovaScreen (NVS) Ligand-Gated Ion Channel Assay for rat Glutamate, AMPA Site (AMPA) (AID 2283324)
# Chain of rat Glutamate, AMPA Site (AMPA), Gria1 (gene 50592) (P19490 whole entry, looked up): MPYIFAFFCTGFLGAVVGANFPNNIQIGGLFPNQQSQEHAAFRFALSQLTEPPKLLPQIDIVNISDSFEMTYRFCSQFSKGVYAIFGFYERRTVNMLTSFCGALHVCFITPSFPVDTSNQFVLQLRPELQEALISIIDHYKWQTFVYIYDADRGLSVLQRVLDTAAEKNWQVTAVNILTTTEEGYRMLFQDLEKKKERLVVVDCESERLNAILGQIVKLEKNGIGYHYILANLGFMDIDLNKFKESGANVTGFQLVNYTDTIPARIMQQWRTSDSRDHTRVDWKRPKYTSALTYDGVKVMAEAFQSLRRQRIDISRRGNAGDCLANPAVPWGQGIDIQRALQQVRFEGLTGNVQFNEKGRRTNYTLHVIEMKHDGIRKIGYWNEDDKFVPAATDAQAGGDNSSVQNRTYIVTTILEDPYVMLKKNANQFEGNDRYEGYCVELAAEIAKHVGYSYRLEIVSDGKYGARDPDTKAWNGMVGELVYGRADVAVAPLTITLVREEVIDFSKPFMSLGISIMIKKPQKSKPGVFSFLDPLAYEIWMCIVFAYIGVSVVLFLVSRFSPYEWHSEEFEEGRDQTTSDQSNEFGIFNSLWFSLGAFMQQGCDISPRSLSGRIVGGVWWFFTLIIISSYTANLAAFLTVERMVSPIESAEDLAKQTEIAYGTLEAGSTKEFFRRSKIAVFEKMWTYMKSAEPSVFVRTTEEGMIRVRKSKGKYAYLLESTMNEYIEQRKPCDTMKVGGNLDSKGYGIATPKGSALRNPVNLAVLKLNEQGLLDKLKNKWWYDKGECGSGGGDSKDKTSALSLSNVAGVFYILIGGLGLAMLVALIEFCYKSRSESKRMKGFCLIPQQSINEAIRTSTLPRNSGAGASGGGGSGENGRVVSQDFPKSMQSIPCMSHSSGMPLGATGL
# In short: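 Screening at 25 uM in duplicate preceded concentration series reaching 50 uM for qualifying compounds. Radioligand displacement on rat forebrain membranes, 1 h, filter-based scintillation readout; reduced binding relative to DMSO.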
# [2] = molecular target: rat Peripheral-type Benzodiazepine Receptor (PBR), Tspo (gene 24230) (UniProt P16257); assay: NVS_MP_rPBR: NovaScreen (NVS) Membrane Protein Assay for rat Peripheral-type Benzodiazepine Receptor (PBR) (AID 2283335)
# Chain of rat Peripheral-type Benzodiazepine Receptor (PBR), Tspo (gene 24230) (P16257 whole entry, looked up): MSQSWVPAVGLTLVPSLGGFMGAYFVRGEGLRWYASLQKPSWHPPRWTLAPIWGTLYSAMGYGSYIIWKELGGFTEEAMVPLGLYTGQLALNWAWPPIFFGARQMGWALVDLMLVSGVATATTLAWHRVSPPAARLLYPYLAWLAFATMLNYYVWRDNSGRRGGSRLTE
# In short: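 Single-concentration duplicate screening at 25 uM preceded concentration-series retesting of actives. Binding of a specific radioligand to rat kidney membrane PBR was read by filtration radiodetection after 1 h, with plate-wise positive and negative controls.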
# [3] = molecular target: Estrogen receptor (Homo sapiens) (UniProt P03372); assay: NVS_NR_hER: NovaScreen (NVS) Nuclear Receptor Binding Assay for human Estrogen Receptor (ER) (AID 2283348)
# Chain of Estrogen receptor (Homo sapiens) (P03372 whole entry, looked up): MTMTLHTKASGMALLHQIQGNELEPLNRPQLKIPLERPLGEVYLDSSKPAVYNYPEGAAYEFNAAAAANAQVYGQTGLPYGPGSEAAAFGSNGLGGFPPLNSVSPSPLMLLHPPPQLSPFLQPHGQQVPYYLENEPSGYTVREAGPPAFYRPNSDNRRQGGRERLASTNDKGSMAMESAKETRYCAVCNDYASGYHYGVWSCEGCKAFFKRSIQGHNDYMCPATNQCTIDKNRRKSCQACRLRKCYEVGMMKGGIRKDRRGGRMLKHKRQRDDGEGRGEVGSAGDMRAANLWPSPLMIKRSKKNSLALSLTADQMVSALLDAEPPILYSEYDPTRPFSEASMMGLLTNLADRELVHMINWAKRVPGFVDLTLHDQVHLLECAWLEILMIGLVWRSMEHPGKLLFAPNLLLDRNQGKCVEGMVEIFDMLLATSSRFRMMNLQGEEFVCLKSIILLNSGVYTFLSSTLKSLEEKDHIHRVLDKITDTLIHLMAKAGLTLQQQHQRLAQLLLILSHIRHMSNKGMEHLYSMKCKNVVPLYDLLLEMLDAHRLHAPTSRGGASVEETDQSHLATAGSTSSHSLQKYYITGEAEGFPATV
# In short: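 MCF7-derived receptor extract, radiolabelled ligand, competitive displacement. Read: scintillation counts at 18 h. DMSO = negative control/baseline. Primary 25 uM duplicate; follow-up concentration–response.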
# [4] = molecular target: human Serotonin, 5-Hydroxytryptamine Receptor 3 (5HT3), HTR3A (gene 3359) (UniProt P46098); assay: NVS_LGIC_h5HT3: NovaScreen (NVS) Ligand-Gated Ion Channel Assay for human Serotonin, 5-Hydroxytryptamine Receptor 3 (5HT3) (AID 2283325)
# Chain of human Serotonin, 5-Hydroxytryptamine Receptor 3 (5HT3), HTR3A (gene 3359) (P46098 whole entry, looked up): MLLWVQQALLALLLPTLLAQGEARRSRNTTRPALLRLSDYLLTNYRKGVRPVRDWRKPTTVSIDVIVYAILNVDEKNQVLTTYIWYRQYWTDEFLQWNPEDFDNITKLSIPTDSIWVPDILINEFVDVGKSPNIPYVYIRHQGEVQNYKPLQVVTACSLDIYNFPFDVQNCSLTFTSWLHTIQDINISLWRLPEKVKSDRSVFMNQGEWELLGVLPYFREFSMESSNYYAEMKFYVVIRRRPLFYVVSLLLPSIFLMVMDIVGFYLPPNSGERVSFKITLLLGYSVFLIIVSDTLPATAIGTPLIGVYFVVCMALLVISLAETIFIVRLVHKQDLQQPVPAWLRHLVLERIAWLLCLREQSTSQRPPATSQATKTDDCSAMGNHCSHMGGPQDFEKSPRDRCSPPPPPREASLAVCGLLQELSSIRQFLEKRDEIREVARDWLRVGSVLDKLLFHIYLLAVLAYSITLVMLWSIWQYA
# In short: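 Initially tested at 25 uM in duplicate, then up to 50 uM in concentration-response for actives, compounds competed with a radioligand for HEK293-derived human 5-HT3 receptor. Bound counts were measured by filtration and scintillation at 1 h; loss of signal versus DMSO.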
# [5] = molecular target: rat Thyrotropin Releasing Hormone Receptor (TRH), Trhr (gene 25570) (UniProt Q01717); assay: NVS_GPCR_rTRH: NovaScreen (NVS) G Protein-Coupled Receptor Assay for rat Thyrotropin Releasing Hormone Receptor (TRH) (AID 2283329);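 further: hit means lower bound tracer signal versus DMSO baseline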
# In short: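 Cell-free radioligand binding on rat forebrain membranes; bound tracer measured by filter-based scintillation counting 4 hours after dosing. Loss of signal versus DMSO baseline indicates displacement; primary screen at 25 uM in duplicate, actives then run in concentration series.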
# [6] = molecular target: human Peripheral-type Benzodiazepine Receptor (PBR), TSPO (gene 706) (UniProt P30536); assay: NVS_MP_hPBR: NovaScreen (NVS) Membrane Protein Assay for human Peripheral-type Benzodiazepine Receptor (PBR) (AID 2283331);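 further: hits reduce radioligand binding relative to DMSO baseline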
# Chain of human Peripheral-type Benzodiazepine Receptor (PBR), TSPO (gene 706) (P30536 whole entry, looked up): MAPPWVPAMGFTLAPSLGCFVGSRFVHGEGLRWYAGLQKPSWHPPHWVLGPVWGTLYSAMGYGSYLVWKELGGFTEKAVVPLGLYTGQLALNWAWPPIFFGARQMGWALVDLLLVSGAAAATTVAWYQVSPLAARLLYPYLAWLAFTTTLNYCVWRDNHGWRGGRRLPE
# In short: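 Cell-free radioligand displacement, human colonic membranes, 1 h exposure. Filter radiodetection read-out. Single-concentration duplicates (25 uM), then concentration-response for actives; DMSO negative control.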
# [7] = molecular target: Voltage-gated inwardly rectifying potassium channel KCNH2 (Homo sapiens) (UniProt Q12809); assay: NVS_IC_hKhERGCh: NovaScreen (NVS) Ion Channel Assay for human Potassium Channel ERG (KhERGCh) (AID 2283333)
# In short: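 Membranes from CHO cells expressing human ERG; displacement of radioligand measured by filtration and scintillation after 0.75 h. Single-concentration duplicate screen at 25 uM, then concentration-response for actives; DMSO baseline.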
# [8] = NVS_IC_rCaBTZCHL: NovaScreen (NVS) Ion Channel Assay for Calcium Channel, Type L, Benzothiazepine Site (CaBTZCHL) (AID 2283337)
# In short: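 Benzothiazepine-site binding was assessed in a tissue-derived, cell-free rat cortical membrane system. After 1.5 h exposure, radioactivity retained on filters was quantified by scintillation; positive and negative controls accompanied every plate.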
# [9] = molecular target: bovine Gamma-Aminobutyric Acid Type A Receptor Agonist (GABAR Agonist), GABRA1 (gene 780973) (UniProt P08219); assay: NVS_LGIC_bGABAR_Agonist: NovaScreen (NVS) Ligand-Gated Ion Channel Assay for bovine Gamma-Aminobutyric Acid Type A Receptor Agonist (GABAR Agonist) (AID 2283338)
# In short: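 Radioligand binding to bovine cerebellar membranes in agonist format, read by filter-based scintillation counting after 1 h. Primary screen in duplicate at 25 uM, with actives followed in concentration series. Gain of signal versus DMSO.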
# [10] = molecular target: chimpanzee Androgen Receptor (AR), AR (gene 747460) (UniProt O97775); assay: NVS_NR_cAR: NovaScreen (NVS) Nuclear Receptor Binding Assay for chimpanzee Androgen Receptor (AR) (AID 2283346);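 further: radioligand displacement from AR measured by scintillation counting in a cell-free assay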
# Chain of chimpanzee Androgen Receptor (AR), AR (gene 747460) (O97775 whole entry, looked up): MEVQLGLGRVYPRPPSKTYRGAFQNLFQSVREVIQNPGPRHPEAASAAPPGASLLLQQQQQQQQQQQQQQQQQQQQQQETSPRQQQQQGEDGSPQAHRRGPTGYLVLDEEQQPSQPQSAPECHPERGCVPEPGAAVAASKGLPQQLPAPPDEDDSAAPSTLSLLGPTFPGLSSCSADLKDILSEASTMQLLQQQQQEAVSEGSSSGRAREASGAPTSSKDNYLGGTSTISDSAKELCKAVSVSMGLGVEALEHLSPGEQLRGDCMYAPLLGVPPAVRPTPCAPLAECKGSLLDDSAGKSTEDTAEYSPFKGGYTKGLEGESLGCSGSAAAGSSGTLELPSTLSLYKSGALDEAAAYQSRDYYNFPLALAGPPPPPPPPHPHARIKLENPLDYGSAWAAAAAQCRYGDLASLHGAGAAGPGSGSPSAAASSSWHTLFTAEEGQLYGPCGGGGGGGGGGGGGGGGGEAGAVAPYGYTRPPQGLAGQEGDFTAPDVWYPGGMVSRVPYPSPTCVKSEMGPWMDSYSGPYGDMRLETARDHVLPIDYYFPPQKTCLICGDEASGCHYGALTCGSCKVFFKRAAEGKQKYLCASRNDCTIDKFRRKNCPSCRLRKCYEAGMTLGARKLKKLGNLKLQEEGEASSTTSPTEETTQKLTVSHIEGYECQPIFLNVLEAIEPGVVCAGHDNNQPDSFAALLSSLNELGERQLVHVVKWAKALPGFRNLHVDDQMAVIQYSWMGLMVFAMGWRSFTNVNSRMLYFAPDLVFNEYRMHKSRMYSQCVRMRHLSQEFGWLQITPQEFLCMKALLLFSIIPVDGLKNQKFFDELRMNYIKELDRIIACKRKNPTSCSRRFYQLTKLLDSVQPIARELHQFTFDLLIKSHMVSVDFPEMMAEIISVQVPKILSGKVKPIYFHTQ
# In short: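 Radioligand binding to chimpanzee AR expressed in Sf9/Sf21 cells, cell-free, measured 72 h after dosing by lysate-based scintillation counting. Loss of signal vs DMSO; initial duplicate screen at 25 uM, actives retested in concentration series.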
# [11] = molecular target: human Constitutive Androstane Receptor (CAR), NR1I3 (gene 9970) (UniProt Q14994); assay: NVS_NR_hCAR_Antagonist: NovaScreen (NVS) Nuclear Receptor Binding Assay for human Constitutive Androstane Receptor Antagonism (CAR) (AID 2283344)
# Chain of human Constitutive Androstane Receptor (CAR), NR1I3 (gene 9970) (Q14994 whole entry, looked up): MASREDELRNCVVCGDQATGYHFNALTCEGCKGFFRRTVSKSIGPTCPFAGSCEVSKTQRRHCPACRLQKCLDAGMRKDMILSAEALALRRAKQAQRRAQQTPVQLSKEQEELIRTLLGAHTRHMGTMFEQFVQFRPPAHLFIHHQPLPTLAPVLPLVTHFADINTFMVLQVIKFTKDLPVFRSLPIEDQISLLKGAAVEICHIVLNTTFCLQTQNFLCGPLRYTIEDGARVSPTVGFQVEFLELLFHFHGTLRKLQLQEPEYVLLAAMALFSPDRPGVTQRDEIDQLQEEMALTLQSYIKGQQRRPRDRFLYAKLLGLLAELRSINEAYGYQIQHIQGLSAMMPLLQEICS
# In short: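 Single 25 uM duplicate primary screen, with concentration-series follow-up on actives. Cell-free binding format run in antagonist mode, TR-FRET signal taken 1 h post-dose; activity is signal loss relative to DMSO.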
# [12] = molecular target: Glutamate receptor ionotropic, kainate 1 (Rattus norvegicus) (UniProt P22756); assay: NVS_IC_rKAR: NovaScreen (NVS) Ion Channel Assay for rat Kainic Acid Receptors (KAR) (AID 2283334; active means hit-call score of the fitted dose curve at least 0.9, where 1 is the maximum; inactive means score below 0.9)
# Chain of Glutamate receptor ionotropic, kainate 1 (Rattus norvegicus) (P22756 whole entry, looked up): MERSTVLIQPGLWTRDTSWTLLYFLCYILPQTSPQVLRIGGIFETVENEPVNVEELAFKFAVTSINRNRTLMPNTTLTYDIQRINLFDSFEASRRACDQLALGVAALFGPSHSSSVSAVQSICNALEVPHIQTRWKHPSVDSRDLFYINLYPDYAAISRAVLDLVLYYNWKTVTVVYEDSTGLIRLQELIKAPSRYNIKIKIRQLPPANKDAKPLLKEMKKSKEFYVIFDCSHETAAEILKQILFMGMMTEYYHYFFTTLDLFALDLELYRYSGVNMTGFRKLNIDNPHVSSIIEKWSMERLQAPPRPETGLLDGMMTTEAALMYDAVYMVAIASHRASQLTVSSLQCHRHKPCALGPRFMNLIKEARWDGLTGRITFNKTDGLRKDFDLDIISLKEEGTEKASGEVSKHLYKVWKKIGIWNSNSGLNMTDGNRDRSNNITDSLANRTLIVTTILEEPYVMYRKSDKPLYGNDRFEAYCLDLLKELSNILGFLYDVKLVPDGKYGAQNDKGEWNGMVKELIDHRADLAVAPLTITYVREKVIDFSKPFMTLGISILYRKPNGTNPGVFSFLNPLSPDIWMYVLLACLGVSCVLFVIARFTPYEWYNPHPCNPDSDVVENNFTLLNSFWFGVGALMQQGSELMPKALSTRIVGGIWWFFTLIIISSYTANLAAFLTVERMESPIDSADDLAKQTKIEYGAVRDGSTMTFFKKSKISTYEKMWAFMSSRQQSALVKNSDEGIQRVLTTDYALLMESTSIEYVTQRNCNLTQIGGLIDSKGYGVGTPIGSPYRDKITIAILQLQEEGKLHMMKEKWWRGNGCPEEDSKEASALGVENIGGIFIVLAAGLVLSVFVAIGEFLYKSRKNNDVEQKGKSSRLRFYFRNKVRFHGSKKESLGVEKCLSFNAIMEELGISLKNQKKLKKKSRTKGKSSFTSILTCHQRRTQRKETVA
# In short: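 Rat forebrain membrane preparation incubated 1 h with radioligand and test chemical; bound signal read by filtration and scintillation. Single-concentration screen at 25 uM, then concentration series to 50 uM maximum.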
# [13] = molecular target: rat Gamma-Aminobutyric Acid Type A Receptor, Non-Selective (GABAR-NonSelective), Gabra1 (gene 29705) (UniProt P62813); assay: NVS_LGIC_rGABAR_NonSelective: NovaScreen (NVS) Ligand-Gated Ion Channel Assay for rat Gamma-Aminobutyric Acid Type A Receptor, Non-Selective (GABAR-NonSelective) (AID 2283326)
# Chain of rat Gamma-Aminobutyric Acid Type A Receptor, Non-Selective (GABAR-NonSelective), Gabra1 (gene 29705) (P62813 whole entry, looked up): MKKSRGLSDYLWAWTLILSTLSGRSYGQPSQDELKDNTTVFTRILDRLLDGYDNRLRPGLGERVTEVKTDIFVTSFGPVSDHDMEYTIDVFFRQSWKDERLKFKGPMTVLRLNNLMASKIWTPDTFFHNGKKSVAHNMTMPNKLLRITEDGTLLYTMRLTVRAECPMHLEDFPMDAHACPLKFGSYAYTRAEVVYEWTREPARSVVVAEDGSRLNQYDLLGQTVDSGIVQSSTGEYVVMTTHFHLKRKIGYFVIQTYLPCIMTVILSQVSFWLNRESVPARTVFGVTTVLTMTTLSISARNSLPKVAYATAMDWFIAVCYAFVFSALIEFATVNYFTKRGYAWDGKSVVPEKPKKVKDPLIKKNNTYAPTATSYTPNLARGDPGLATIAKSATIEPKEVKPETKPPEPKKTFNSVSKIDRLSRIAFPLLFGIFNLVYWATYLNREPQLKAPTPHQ
# In short: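 Compounds were first screened in duplicate at 25 uM, with actives run as singleton concentration series (max 50 uM). Binding of a radioligand to rat whole-brain GABA-A preparation was measured by filtration and scintillation counting after 1 h, DMSO baseline.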
# [14] = molecular target: rat Glutamate, NMDA Agonist Site (GluNMDA), Grin1 (gene 24408) (UniProt P35439); assay: NVS_LGIC_rGluNMDA_Agonist: NovaScreen (NVS) Ligand-Gated Ion Channel Assay for rat Glutamate, NMDA Agonist Site (GluNMDA) (AID 2283327)
# In short: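 Radioligand displacement at the agonist site on rat forebrain membrane preparations, read by filter scintillation after 1 h. Chemicals were first run at 25 uM in duplicate; those passing threshold were titrated to a 50 uM maximum.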
# [15] = molecular target: rat Glutamate, MK-801 Agonist Site (GluNMDA_MK801), Grin1 (gene 24408) (UniProt P35439); assay: NVS_LGIC_rGluNMDA_MK801_Agonist: NovaScreen (NVS) Ligand-Gated Ion Channel Assay for rat Glutamate, MK-801 Agonist Site (GluNMDA_MK801) (AID 2283340)
# In short: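 Rat forebrain membrane preparation; MK-801-site radioligand binding read by filtration and scintillation after 1.5 h. Single-point 25 uM duplicate screen, followed by singleton concentration series to 50 uM max; DMSO baseline.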
compound,measurement,setting,value
CC(=O)OCCC(C)C,outcome,[1],inactive
Cn1c(=O)cc(Oc2ccc(F)cc2F)c2cnc(NCC(C)(C)O)nc21,outcome,[1],inactive
same,AC50,[2],9.69 µM (active)
same,outcome,[3],inactive
Cc1[nH]cnc1C[C@H]1CCc2c(C)c3ccccc3n2C1=O,AC50,[4],2.04 nM (active)
same,outcome,[5],inactive
same,outcome,[6],inactive
same,AC50,[7],4.76 µM (active)
same,outcome,[8],inactive
same,AC50,[9],9.14 µM (active)
CC1=CC(=O)CC(C)(C)C1,outcome,[1],inactive
O=C(OC[C@H]1O[C@@H](OC(=O)c2cc(O)c(O)c(OC(=O)c3cc(O)c(O)c(O)c3)c2)[C@H](OC(=O)c2cc(O)c(O)c(OC(=O)c3cc(O)c(O)c(O)c3)c2)[C@@H](OC(=O)c2cc(O)c(O)c(OC(=O)c3cc(O)c(O)c(O)c3)c2)[C@@H]1OC(=O)c1cc(O)c(O)c(OC(=O)c2cc(O)c(O)c(O)c2)c1)c1cc(O)c(O)c(OC(=O)c2cc(O)c(O)c(O)c2)c1,AC50,[1],9.44 µM (active)
same,AC50,[6],5.11 µM (active)
same,AC50,[2],0.715 µM (active)
same,AC50,[10],472 nM (active)
CC(C)=CCC/C(C)=C\CO,outcome,[4],inactive
same,outcome,[11],inactive
same,outcome,[10],inactive
COc1ccc2sc(C(=O)Nc3nnn[nH]3)c(OC(C)C)c2c1,AC50,[6],25 µM (active)
same,outcome,[12],inactive
same,AC50,[2],25 µM (active)
same,outcome,[10],inactive
same,outcome,[3],inactive
CNCc1ccc(NC(=O)c2c[nH]c3c2C(=O)CCC3)cc1,outcome,[1],inactive
same,outcome,[13],inactive
COCCOc1cc2cc(C(=O)NC3CCN(C(C)C)CC3)n(CC(=O)Nc3ccc(Cl)cn3)c2cn1,outcome,[13],inactive
same,AC50,[8],5.21 µM (active)
O=c1[nH]c2ccc(S(=O)CCN3CCC(Cc4ccc(F)cc4)CC3)cc2o1 (stereo not given),outcome,[14],inactive
same,outcome,[12],inactive
same,outcome,[15],inactive
